Assay results: PubChem BioAssay (EPA / NIEHS)
Several values for one entry are separate records, joined by “and”; a condition that tells them apart may be missing. Identical values can stand only once. A structure can be active in one record and inactive in another. Activity calls are given as the source filed them. Rule for the calls: active = hit-call score of the fitted dose curve at least 0.9, where 1 is the maximum; inactive = score below 0.9.

Each compound was assayed on Human Leukocyte Antigen - DR isotype (HLADR), HLA-DRA (gene 3122) (assay: BSK_3C_HLADR: BioMAP Diversity Plus: 3C Assay for Human Leukocyte Antigen - DR isotype (HLADR) Biomarker Activity (AID 2283019)). Conditions: primary human endothelial cells (HUVEC); actives raise or lower the signal.
Method: BSK_3C is a cell-based, multiplexed-readout assay that uses umbilical vein endothelium, a human vascular primary cell, with measurements taken at 24 hours after chemical dosing in a 96-well plate.BSK_3C_HLADR is an assay component measured in the BSK_3C assay. It measures HLA-DR antibody related to regulation of gene expression using ELISA technology.Data from the assay component BSK_3C_HLADR was analyzed into 1 assay endpoint. This assay endpoint, BSK_3C_HLADR, was analyzed with bidirectional fitting relative to DMSO as the negative control and baseline of activity. Using a type of binding reporter, gain or loss-of-signal activity can be used to understand changes in the signaling as they relate to the gene HLA-DRA. Furthermore, this assay endpoint can be referred to as a primary readout, because this assay has produced multiple assay endpoints where this one serves a signaling function. To generalize the intended target to other relatable targets, this assay endpoint is annotated to the cell adhesion molecules intended target family, where the subfamily is MHC Class II.
The levels of cell surface (or secreted, indicated by the prefix "s") biomarker endpoints were measured by ELISA. Overt cytotoxicity to cells in confluent adherent cultures (all systems other than the BT system) was assessed by measuring total protein levels using sulforhodamine B (SRB) staining in parallel cultures at the time of biomarker measurements, indicated as SRB endpoints. For proliferation assays for adherent cell types, individual cell types are cultured at sub-confluence and relative cell numbers quantified by SRB staining at time points optimized for each system (48 h: 3C and CASM3C systems; 72 h: BT and HDF3CGF systems; 96 h: SAg system). SRB was performed by staining cells with 0.1% SRB after fixation with 10% TCA and reading wells at 560 nm.Viability and proliferation of PBMC (T cells) was quantified by Alamar Blue reduction for the SAg and BT systems. For PBMC viability (referred to as PBMC Cytotoxicity within the assay endpoint names), cells were plated (75,000/well in a 96-well plate) and then chemical samples added for 1 h before addition of activators, SEB and TSST-1 (20 ng/mL final concentration each). Cells were incubated for 90 h. Then, Alamar Blue (20 uL/well) (Invitrogen, Cat DAL1100) was added for 6 h, and the plates were read with a fluorescence microplate reader at 546/580 nm (excitation/emission). For PBMC proliferation, cells were plated and activated as above but incubated for only 16 h prior to addition of Alamar Blue. Plates were read after 6 h.
`O=C(F)C1(F)C(F)(F)C(F)(F)C(F)(F)C(F)(F)C1(F)F` was tested, and the outcome was “inactive”. In the case of `CCN(CC)c1ccc(C=O)c(O)c1`, the AC50 is reported as 32.9 µM (active). `CCOC(=O)CC(=O)C(F)(F)C(F)(F)F` was tested, and the outcome was “inactive”. In the case of `O=S(=O)(Cl)C(F)(F)C(F)(F)C(F)(F)C(F)(F)C(F)(F)C(F)(F)C(F)(F)C(F)(F)F`, the outcome is reported as “inactive”. In the case of `CO[Si](C)(CCC(F)(F)C(F)(F)C(F)(F)C(F)(F)C(F)(F)C(F)(F)F)OC`, the outcome is reported as “inactive”. With `Cc1ccc(O)c(-n2nc3ccccc3n2)c1` the outcome was “inactive”. For `O=C(Cl)C(F)(F)C(F)(F)C(F)(F)C(F)(F)C(F)(F)C(F)(F)C(F)(F)F`, the outcome was “inactive”. `OCCCC(F)(F)C(F)(F)C(F)(F)C(F)(F)C(F)(F)C(F)(F)C(F)(F)C(F)(F)F` was tested, and the AC50 was 19.4 µM (active) and 43.2 µM (active). With `Cc1cc(C)c(O)c(C(C)(C)C)c1` the AC50 was 15.8 µM (active). With `OCC(O)CC(F)(F)C(F)(F)C(F)(F)C(F)(F)C(F)(F)C(F)(F)C(F)(F)C(F)(F)F` (stereo not given) the outcome was “inactive”. For `CCOC(C=C(C)CCC=C(C)C)OCC`, the AC50 was 35.4 µM (active). For `O=C(c1ccccc1)c1ccc(O)cc1O`, the outcome was “inactive”. In the case of `NC(=O)C(F)(F)C(F)(F)C(F)(F)C(F)(F)C(F)(F)C(F)(F)C(F)(F)F`, the outcome is reported as “inactive”. With `CC1=CC2C3C=CC(C3)C2C1C` (stereo not given) the outcome was “inactive”. For `O=C(O)C(F)(F)C(F)(F)C(F)(F)OC(F)(F)F`, the outcome was “inactive”. With `NC(=O)C(F)(F)C(F)(F)C(F)(F)C(F)F` the outcome was “inactive”. With `FC(F)(F)C(F)(F)C(F)(F)CC1CO1` (stereo not given) the outcome was “inactive”. For `OC(O)C(F)(F)C(F)(F)F`, the outcome was “inactive”. In the case of `O=C(O)C(F)(F)C(F)(F)C(F)(F)C(F)(F)C(F)(F)C(F)(F)C(F)F`, the outcome is reported as “inactive”. In the case of `NC(O)(C(F)(F)F)C(F)(F)F`, the outcome is reported as “inactive”. In the case of `OCC(F)(F)C(F)(F)C(F)(F)C(F)(F)C(F)(F)C(F)(F)C(F)(F)C(F)(F)CO`, the AC50 is reported as 30 µM (active) and the outcome is reported as “inactive”. With `NCC(F)(F)C(F)(F)C(F)(F)C(F)(F)C(F)(F)C(F)(F)C(F)(F)C(F)(F)F` the outcome was “inactive”. In the case of `C=CC(=O)OCC(F)(F)C(F)(F)C(F)(F)COC(=O)C=C`, the AC50 is reported as 14 µM (active) and 12.3 µM (active). For `FC(F)(F)C(F)(F)C(F)(F)C(F)(F)C(F)(F)C(F)(F)CC[Si](Cl)(Cl)Cl`, the outcome was “inactive”. `O=C(O)C(F)(F)OC(F)(F)C(F)(F)OC(F)(F)C(F)(F)OC(F)(F)F` was tested, and the outcome was “inactive”. With `OCCCCC(F)(F)C(F)(F)C(F)(F)C(F)(F)F` the outcome was “inactive”. `O=C(Cl)C(F)(F)C(F)(F)C(F)(F)C(F)(F)C(F)(F)C(F)(F)F` was tested, and the outcome was “inactive”. For `NC(=O)C(F)(F)C(F)(F)C(F)(F)F`, the outcome was “inactive”. With `C=CC(=O)OCC(F)(F)C(F)(F)C(F)(F)C(F)(F)C(F)(F)C(F)(F)C(F)(F)C(F)F` the outcome was “inactive”. With `Cc1ccc(S(=O)(=O)C(I)I)cc1` the AC50 was 1.15 µM (active). `OCC(F)(F)C(F)(F)C(F)(F)CO` was tested, and the outcome was “inactive”. In the case of `O=S(=O)(O)CCC(F)(F)C(F)(F)C(F)(F)C(F)(F)F`, the outcome is reported as “inactive”. For `O=S(=O)(OCC(F)(F)F)C(F)(F)C(F)(F)C(F)(F)C(F)(F)F`, the outcome was “inactive”. With `C[C@]12CC[C@H]3C(=CCc4cc(O)ccc43)[C@@H]1CCC2=O` the AC50 was 20 µM (active). In the case of `CCN=C1C=CC(=C(c2ccc(N(CC)CC)cc2)c2ccc(N(CC)CC)cc2)c2ccccc21`, the AC50 is reported as 1.95 µM (active) and 1.7 µM (active). `C[Si](Cl)(Cl)CCC(F)(F)C(F)(F)C(F)(F)C(F)(F)C(F)(F)C(F)(F)F` was tested, and the outcome was “inactive”. `OCC(F)(F)C(F)(F)C(F)(F)C(F)(F)C(F)(F)C(F)(F)CO` was tested, and the outcome was “inactive”. For `CN(C(=O)C(F)(F)C(F)(F)C(F)(F)F)[Si](C)(C)C`, the outcome was “inactive”. With `O=C(O)CCC(F)(F)C(F)(F)C(F)(F)F` the outcome was “inactive”.
